Activity calls are given as the source filed them. The calls were made as follows: active = hit-call score of the fitted dose curve at least 0.9, where 1 is the maximum; inactive = score below 0.9.

A word on the AC50: it is the midpoint of the concentration-response curve, whichever way the signal moves.

The nature of the experiment: CCTE_Shafer_MEA_acute_burst_percentage_std: CCTE's Neural Acute Assay for Standard Deviation of Burst Percentage, Shafer Lab (AID 2284018).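 Also: fitted in the negative direction so actives lower burst percentage SD.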 The method in brief:
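Rat primary cortical neurons on 48-well MEAs, DIV 13 or 15, 37 C. 40-min baseline then 40-min recording with compound (0.03-40 uM); well-level SD of per-electrode burst spike percentage, expressed as percent change from baseline.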
As for `Nc1nc(=S)c2[nH]cnc2[nH]1`, the molecule was classed as inactive.

In the case of `CCc1cc(C2=C(C(=O)O)N(c3ccccc3C(F)(F)F)S(=O)(=O)c3ccccc32)cc2c1OCO2`, the molecule was classed as inactive.

On to `Cc1ccc(-c2cc(C(F)(F)F)nn2-c2ccc(S(N)(=O)=O)cc2)cc1`, for which the result was inactive.

For `OCC(CO)n1cnc(-c2ccc(F)cc2)c1-c1ccnc(Oc2ccccc2)n1`, the outcome was inactive.

Take `CN(C)C(=O)NC1(c2ccccc2)CCN(CCC[C@]2(c3ccc(Cl)c(Cl)c3)CCCN(C(=O)c3ccccc3)C2)CC1`: the AC50 was 1.83 µM (active).

Regarding `CN(C)C(=O)NC1(c2ccccc2)CCN(CC[C@@]2(c3ccc(F)c(F)c3)CN(C(=O)c3ccccc3)CCO2)CC1`, the molecule was classed as inactive.

Turning to `CCN(CC)CCOc1ccc(C(=C(Cl)c2ccccc2)c2ccccc2)cc1`, the AC50 was 29.1 µM (active).

In the case of `Cc1c(C)c2c(c(C)c1O)CCC(C)(COc1ccc(CC3SC(=O)NC3=O)cc1)O2` (configuration not stated), the AC50 was 33.1 µM (active).

For the molecule `CN(C)CCCN1c2ccccc2Sc2ccc(Cl)cc21`, the AC50 was 31.6 µM (active).

Regarding `CCCCC(CC)COP(=O)(OCC(CC)CCCC)OCC(CC)CCCC` (configuration not stated), the molecule was classed as inactive.

Turning to `Cc1cc(SC2=C(O)C[C@@](CCc3ccc(N)cc3)(C(C)C)OC2=O)c(C(C)(C)C)cc1CO`, the molecule was classed as inactive.

On to `CSc1ccc(Oc2ccc(S(N)(=O)=O)cc2CN(C)C)cc1C`, for which the half-maximal activity concentration (AC50) is 32.1 µM (active).

Regarding `CCCC(=O)O`, the outcome was inactive.

Consider `CC1=C(C)S(=O)(=O)CCS1(=O)=O`, for which the result was inactive.

On to `O=C1OC(c2ccc(O)cc2)(c2ccc(O)cc2)c2ccccc21`, for which the molecule was classed as inactive.

For the molecule `NC(=Nc1ccccc1)Nc1ccccc1`, the result was inactive.

Turning to `Oc1ccc(O)cc1`, the result was inactive.

These data come from PubChem BioAssay (EPA / NIEHS).
